{"source": "the supplement of paper PMC10042075", "note": "Where “and” joins values, the source holds several entries; their conditions need not be identical. Identical values can stand only once. Counter-ions that a name gives are not always drawn. ± gives the standard deviation of the averaged measurements."}
{"system": "LASCPC-01", "assay": "cell viability relative to DMSO control (fraction); higher = less growth inhibition (more viable cells)", "conditions": "2 µM; 72 h", "protocol": "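High-throughput single-dose screen in the LASCPC-01 NEPC cell line in 384-well plates. Cells were treated with each compound at 2 µM for 72 h, and viability was read by CellTiter-Glo luminescence. Values are normalised to the DMSO control (compound/DMSO) from three replicates; only the 5-HT-related subset of the 7315-compound library is given.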"}
{"smiles": "O=c1n(CCCN2CCN(c3cccc(Cl)c3)CC2)nc2ccccn12", "note": "[Trazodone hydrochloride]", "cell viability": 1.04}
{"smiles": "O=C1c2cccc3c2[C@H](CCC3)CN1[C@@H]1CN2CCC1CC2", "note": "[Palonosetron hydrochloride]", "cell viability": 0.935}
{"smiles": "CN1CCN2c3ccccc3Cc3ccccc3C2C1", "note": "(stereo not given) [Mianserin hydrochloride]", "cell viability": 1.04}
{"smiles": "COc1ccccc1N1CCN(CCCCN2C(=O)c3ccccc3C2=O)CC1", "note": "[NAN-190 hydrobromide]", "cell viability": 0.884}
{"smiles": "CNCC[C@H](Oc1cccc2ccccc12)c1cccs1", "note": "[Duloxetine HCl]", "cell viability": 1.13}
{"smiles": "Cc1cc2c(s1)Nc1ccccc1N=C2N1CCN(C)CC1", "note": "[Olanzapine]", "cell viability": "1.02 ± 0.042"}
{"smiles": "CNCCC(Oc1ccc(C(F)(F)F)cc1)c1ccccc1", "note": "(stereo not given) [Fluoxetine HCl]", "cell viability": 1.02}
{"smiles": "CN1CCC(c2c[nH]c3ccc(NC(=O)c4ccc(F)cc4)cc23)CC1", "cell viability": 0.954}
{"smiles": "CN1CCN(c2nc3cc(C(F)(F)F)ccc3n3cccc23)CC1", "cell viability": 0.521}
{"smiles": "CN1CCC[C@@H]1Cc1c[nH]c2ccc(CCS(=O)(=O)c3ccccc3)cc12", "note": "[Eletriptan HBr]", "cell viability": 0.983}
{"smiles": "Cn1cc(C(=O)[C@@H]2CCc3[nH]cnc3C2)c2ccccc21", "note": "[Ramosetron]", "cell viability": 1.08}
{"smiles": "CC(CN1c2ccccc2Sc2ccccc21)N(C)C", "note": "(stereo not given) [Promethazine]", "cell viability": 1.11}
{"smiles": "O=C1[C@H]2CCCC[C@H]2C(=O)N1CCCCN1CCN(c2nsc3ccccc23)CC1", "note": "[Perospirone]", "cell viability": 0.997}
{"smiles": "CN(C)CCCc1cc(C(=O)Nc2ccc(-c3ccncc3)cc2)ccc1O", "cell viability": 0.993}
{"smiles": "CN(C)CCC=C1c2ccccc2CCc2ccccc21", "note": "[Amitriptyline HCl]", "cell viability": 1.15}
{"smiles": "O=c1c(-c2ccc(O)cc2)coc2c([C@@H]3O[C@H](CO)[C@@H](O)[C@H](O)[C@H]3O)c(O)ccc12", "note": "[Puerarin]", "cell viability": 0.989}
{"smiles": "CNS(=O)(=O)Cc1ccc2[nH]cc(CCN(C)C)c2c1", "note": "[Sumatriptan Succinate]", "cell viability": 0.971}
{"smiles": "CN1[C@@H]2CC[C@H]1C[C@@H](OC(=O)c1c[nH]c3ccccc13)C2", "note": "[Tropisetron]", "cell viability": 1.01}
{"smiles": "N#Cc1cc(CN2CCC(Nc3ncnc4sc(Cl)cc34)CC2)ccc1F", "cell viability": 0.875}
{"smiles": "CN1[C@@H]2CC[C@H]1CC(OC(=O)c1c[nH]c3ccccc13)C2", "note": "(stereo not given in full) [3-Tropanyl-indole-3-carboxylate hydrochloride]", "cell viability": 1.04}
{"smiles": "CN(C)[C@@H](CCOc1cccc2ccccc12)c1ccccc1", "note": "[Dapoxetine HCl]", "cell viability": 1.03}
{"smiles": "CNCCC(Oc1ccc(C(F)(F)F)cc1)c1ccccc1", "note": "(stereo not given) [Fluoxetine hydrochloride]", "cell viability": 0.686}
{"smiles": "O=C1CC2(CCCC2)CC(=O)N1CCCCN1CCN(c2ncccn2)CC1", "note": "[Buspirone HCl]", "cell viability": 1.02}
{"smiles": "COc1ccccc1N1CCN(CCN(C(=O)C2CCCCC2)c2ccccn2)CC1", "cell viability": "0.987 and 1.03"}
{"smiles": "N#Cc1ccc2[nH]cc(CCCCN3CCN(c4ccc5oc(C(N)=O)cc5c4)CC3)c2c1", "note": "[Vilazodone HCl]", "cell viability": 0.916}
{"smiles": "CN1CCC(=C2c3ccccc3C=Cc3ccccc32)CC1", "note": "[Cyproheptadine hydrochloride]", "cell viability": 1.14}
{"smiles": "CNc1cc(NS(=O)(=O)c2ccc(N)cc2)nc(NC)n1", "note": "[Ro 04-6790 dihydrochloride]", "cell viability": 1.03}
{"smiles": "Cc1nc2sccn2c(=O)c1CCN1CCC(=C(c2ccc(F)cc2)c2ccc(F)cc2)CC1", "note": "[Ritanserin]", "cell viability": 0.989}
{"smiles": "Cn1ccc2cc(NC(=O)Nc3cccnc3)ccc21", "cell viability": 1.03}
{"smiles": "O=C(O[C@@H]1C[C@@H]2C[C@H]3C[C@H](C1)N2CC3=O)c1c[nH]c2ccccc12", "note": "[Dolasetron mesylate hydrate]", "cell viability": 1.07}
{"smiles": "c1ccc2c(c1)CC(N1CCN(c3cccc4c3OCCO4)CC1)C2", "cell viability": 0.835}
{"smiles": "O=c1ccccn1CC1(O)CCN(Cc2ccccc2)CC1", "cell viability": 1.05}
{"smiles": "Cc1ccc(C(=O)Oc2ccc(C(CN(C)C)C3(O)CCCCC3)cc2)cc1", "note": "(stereo not given) [Ansofaxine hydrochloride]", "cell viability": 0.931}
{"smiles": "COc1ccccc1N1CCN(CCN2C(=O)CC3(CCCC3)CC2=O)CC1", "cell viability": 0.815}
{"smiles": "COCCCN1CCC(NC(=O)c2cc(Cl)c(N)c3c2OCC3)CC1", "note": "[Prucalopride Succinat]", "cell viability": 1.1}
{"smiles": "CCc1nn(CCCN2CCN(c3cccc(Cl)c3)CC2)c(=O)n1CCOc1ccccc1", "note": "[Nefazodone hydrochloride]", "cell viability": 1.03}
{"smiles": "COc1cccc(CCc2ccccc2OCC(CN(C)C)OC(=O)CCC(=O)O)c1", "note": "(stereo not given) [Sarpogrelate hydrochloride]", "cell viability": 1.09}
{"smiles": "CN(C)CCCN1c2ccccc2CCc2ccc(Cl)cc21", "note": "[Clomipramine hydrochloride]", "cell viability": 0.987}
{"smiles": "CN1CCCCC1CCN1c2ccccc2Sc2ccc([S+](C)[O-])cc21", "note": "(stereo not given) [Mesoridazine Besylate]", "cell viability": 1.07}
{"smiles": "CN(C)C/C=C(/c1ccc(Br)cc1)c1cccnc1", "note": "[Zimelidine dihydrochloride]", "cell viability": 1.01}
